Assay outcomes (PubChem)
Mcl1 Bid PPI: Mcl-1/Bid interaction inhibition; actives 0.97% (n = 220,000); Q07820; inhibition, % at 21.7 µM; AID 1021; TR-FRET Mcl-1/Bid-Dy647 peptide binding, 1536-well;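 active = compounds that cut the binding signal by more than half at the single screening dose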;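 note: His-tagged Mcl-1 with europium anti-His antibody binding Bid BH3 peptide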
Bim-Mcl-1: human Bim-Mcl-1 interaction inhibition; Q07820; inhibition, % at 10 µM; Bead-based flow cytometry, Bim peptide-Mcl-1 binding; actives 0.1% (n = 190,000); in the data active = inhibition above about 40%
MCL1 BIM primary: MCL1-BIM-BH3 interaction inhibition (human); Q07820; GST-MCL1 / FITC-Bim-BH3 fluorescence polarization; inhibition, % at 10.9 µM; actives 0.68% (n = 320,000);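 active = inhibition above the mean inhibition of all tested compounds plus 3 SD, set per campaign, cut at about 40% in these data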;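 note: higher means more loss of mP so more displacement of Bim peptide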
14-3-3 Bad inh: disrupts binding of bovine 14-3-3 zeta to phospho-Bad peptide; TR-FRET 14-3-3zeta/Dy647-pBad peptide displacement, 1 h; inhibition, % at 21.7 µM; actives 0.71% (n = 220,000);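 active = inhibition above about 70%, limit read from the data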
Target sequence (P63103 whole entry, looked up): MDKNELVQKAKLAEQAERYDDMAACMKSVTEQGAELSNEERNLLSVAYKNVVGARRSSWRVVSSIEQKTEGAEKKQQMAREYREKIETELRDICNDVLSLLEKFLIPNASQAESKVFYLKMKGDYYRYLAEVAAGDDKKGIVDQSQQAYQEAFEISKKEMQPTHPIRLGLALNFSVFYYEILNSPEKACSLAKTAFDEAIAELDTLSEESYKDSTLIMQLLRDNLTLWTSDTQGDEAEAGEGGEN
Mcl1-Noxa inh: disrupts binding of human Mcl-1 to Noxa peptide | TR-FRET Mcl-1/Noxa peptide binding, 2 h | Q07820 | actives 1.5% (n = 220,000) | inhibition, % at 21.7 µM;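 active = compounds that cut the protein-peptide binding signal by more than 50% relative to plate controls in a single-dose test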;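 note: His-tagged Mcl-1 with rhodamine Noxa BH3 peptide and terbium anti-His antibody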
Numbers stand for hits; 0 = inactive; - = no result given. Compounds with a hit are over-represented: about 2.5% of the library has one in this group of screens.

SMILES	Mcl1 Bid PPI	Bim-Mcl-1	MCL1 BIM primary	14-3-3 Bad inh	Mcl1-Noxa inh
CCOCc1c(C(=O)Nc2ccc3nc(N4CCOCC4)sc3c2)oc2ccccc12	-	-	0	-	-
O=C(COC(=O)c1ccco1)Nc1nc2c(F)c(F)c(F)cc2s1	-	-	0	-	-
COc1cc(C(=O)N2CCN(c3ccccc3F)CC2)ccc1OCC(=O)N1CCOCC1	-	-	0	-	-
Oc1ccccc1C1Nc2cccc3cccc(c23)N1	0	0	0	0	98
CCOC(=O)c1c(-c2ccc(C)o2)csc1NC(=O)CN1CCN(CC)CC1	0	0	0	71.0	0
CN(CC(=O)Nc1ccccc1Br)C(=O)CN(C)C1CCCCC1	-	-	0	-	-
O=[N+]([O-])c1ccc(N/N=C/c2cccc(O)c2O)c(S(=O)(=O)N2CCOCC2)c1	0	0	0	0	0
NC(=O)[C@@H]1CCCN1Cc1nc(-c2cccs2)no1	0	0	0	0	54
CS(=O)(=O)N(Cc1ccc(Cl)cc1)c1ccc(C(=O)NCCSc2ccccn2)cc1	0	0	0	0	0
c1ccc(CSc2nnc(-c3ccco3)n2Cc2ccco2)cc1	0	0	0	0	0
CCCN(CCC)CCNC(=O)C1CC(=O)N(c2ccc(OC)cc2)C1c1ccc(OC)cc1 (configuration not stated)	60	0	0	0	0
Cc1ccc(-c2cc(C(=O)N3CCN(c4ncccn4)CC3)c3cc(Br)ccc3n2)o1	0	0	0	0	79.0
Clc1ccc(OCCn2ccnc2)c2ccccc12	0	0	0	0	0
CCO/C=C1\SC(=S)N(c2ccc(Cl)cc2)C1=O	0	-	0	0	0
O=C1NC(=S)S/C1=C\c1ccc(SCc2ccccc2)o1	0	0	0	0	81.1
CCc1ccc(NC(=S)NC2CC3CCC(C2)N3Cc2ccco2)cc1 (configuration not stated)	96.4	0	0	0	0
COc1ccc(C(=O)NCCn2cc(SCC(=O)NCC3CCCO3)c3ccccc32)cc1OC (configuration not stated)	-	-	0	-	-
COc1ccc(/C(N)=N/OC(=O)c2cccs2)cc1	0	-	0	0	0
O=C(CSc1nc(C2CC2)nc2ccccc12)N1CCc2ccccc2C1	0	0	0	0	0
CC(OC(=O)c1ccc2c(=O)n3c(nc2c1)CCCCC3)C(=O)Nc1ccc(F)cc1Cl (configuration not stated)	63.9	0	0	0	0
CC(C)C(=O)NC(c1ccc(Cl)cc1Cl)c1ccc2cccnc2c1O (configuration not stated)	-	-	0	-	-
Cc1nc(COc2ccccc2Cl)sc1-c1ccnc(N)n1	54.7	-	0	0	0
CC(C)(C)CC(C)(C)NC(=S)NC1CCN(Cc2ccccc2)CC1	92	0	0	0	0
Cc1cnc([N+](=O)[O-])n1CCOC(=O)NC(=O)c1ccccc1	0	0	0	0	0
COc1cccc(CNc2ccc(S(N)(=O)=O)cc2)c1OC	0	0	0	0	0
SMILES	Mcl1 Bid PPI	Bim-Mcl-1	MCL1 BIM primary	14-3-3 Bad inh	Mcl1-Noxa inh
CCOc1ccc(N2C(=O)CC(S/C(N)=N/N=C/c3cccs3)C2=O)cc1 (configuration not stated)	0	0	0	0	0
CC(=O)c1cccc(NC(=O)Nc2cc3sccc3n2C)c1	0	0	0	0	71
Cc1cc(Nc2ccc(Cl)cc2)nc(N)n1	0	0	0	0	0
CNC(=O)c1ccc(Nc2nnc(-c3ccc(O)cc3)c3ccccc23)cc1	-	-	0	-	-
N#Cc1ccccc1Cn1c(-c2cscn2)nc2ccccc21	79	0	0	0	0
N#CCCN1CCNCC1	0	0	0	0	0
Cc1noc(C)c1CN1C(=O)NC(Cc2ccccc2)(Cc2ccccc2)C1=O	0	40.0	0	0	0
O=C1Nc2cc(C(=O)N3CCOCC3)ccc2S/C1=C\c1ccccc1	-	-	0	-	-
Cc1cccc(-n2c(C)cc(/C=C3/C(=N)N4C(c5ccccc5)=CSC4=NC3=O)c2C)c1	0	0	0	0	0
O=c1oc2ccccc2c(Nc2cc3ccccc3cc2O)c1[N+](=O)[O-]	0	0	0	0	53
C1CCN=C(Nc2nn[nH]n2)CC1	0	0	0	71	0
CC(C)(C)NC(=O)C(c1ccncc1)N(C(=O)CNC(=O)c1ccco1)c1ccc(F)cc1 (configuration not stated)	-	-	0	-	-
C#CCOCCOCCOCCNc1nc(N2CCN(C(=O)[C@H](CCC(=O)O)n3cc(C(N)Cc4ccc(O)cc4)nn3)CC2)nc(N2CCN(C(=O)[C@H](Cc3ccc(O)cc3)n3cc(C(N)CC(C)C)nn3)CC2)n1 (some centres not stated)	0	-	-	0	0
CCc1ccccc1NC(=O)CSc1ccsc1[N+](=O)[O-]	0	0	0	0	54.5
